Bioassay records: PubChem, National Center for Advancing Translational Sciences (NCATS)
TDP1 cell CPT = growth inhibition of DT40 Tdp1-/-;hTDP1 cells with camptothecin (screen for TDP1 inhibitors); 420,000 compounds, 12% hits; chicken DT40 Tdp1-/-;hTDP1 cells + 20 nM CPT, ATP luminescence, 48 h; Potency, µM (top dose mostly 46.2 µM), without a hit: top-dose activity change, negative = growth inhibition, hits mostly inhibitors; further: potency means the concentration at half of the fitted maximal effect; nearly all actives have a fitted effect of over 55% in size
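Chicken DT40 Tdp1-/- cells stably complemented with human TDP1 were seeded at 400 cells/well in medium containing 20 nM camptothecin, exposed to pin-transferred compounds, and grown at 37 °C for at least 48 hr. Viability was read as ATP luminescence.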
IL-1B inflam inh = inhibitors of inflammasome signaling (IL-1 beta secretion) | THP-1 LPS/ATP IL-1B secretion, AlphaLISA, 16 h; stronger effect = lower value | activity change, % at 57.5 µM | 360,000 compounds, 4.7% hits | AID 743279; in the data active means activity change below about -50%; inconclusive means mostly about -30% to -49%
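THP-1 cells pretreated 1 hr with compounds (up to 57.5 uM final), then stimulated with LPS (250 ng/mL final) plus ATP (1.25 mM final); secreted IL-1B measured by AlphaLISA after 16 hr, decreased signal indicating inhibition.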
Six1-Eya2 blk = blocks human Six1 binding to Eya2 | 360,000 compounds, 0.56% hits | Q15475+O00167 | activity change, % (no concentration beside the values) | AID 651725 | AlphaScreen GST-Six1/His-Eya2 binding, biochemical; stronger effect = lower value; in the data active means activity change below about -65%; inconclusive means mostly about -30% to -63%
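Compounds are tested against tagged Six1 and Eya2 proteins bridged by glutathione donor and nickel acceptor beads; after a one-hour incubation at 37 °C without light, AlphaScreen emission is recorded.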
TDP1 block = blocks human tyrosyl-DNA phosphodiesterase 1; recombinant TDP1, AlphaScreen DNA substrate cleavage; Potency, µM (doses to about 130 µM), for inactives: at the highest dose activity change, negative = inhibition, hits mostly inhibitors; 350,000 compounds, 0.28% hits; AID 485290; further: potency means the concentration at half of the fitted maximal effect; nearly all actives have a fitted effect of over 40% in size
Target sequence (Q9NUW8 whole entry, looked up): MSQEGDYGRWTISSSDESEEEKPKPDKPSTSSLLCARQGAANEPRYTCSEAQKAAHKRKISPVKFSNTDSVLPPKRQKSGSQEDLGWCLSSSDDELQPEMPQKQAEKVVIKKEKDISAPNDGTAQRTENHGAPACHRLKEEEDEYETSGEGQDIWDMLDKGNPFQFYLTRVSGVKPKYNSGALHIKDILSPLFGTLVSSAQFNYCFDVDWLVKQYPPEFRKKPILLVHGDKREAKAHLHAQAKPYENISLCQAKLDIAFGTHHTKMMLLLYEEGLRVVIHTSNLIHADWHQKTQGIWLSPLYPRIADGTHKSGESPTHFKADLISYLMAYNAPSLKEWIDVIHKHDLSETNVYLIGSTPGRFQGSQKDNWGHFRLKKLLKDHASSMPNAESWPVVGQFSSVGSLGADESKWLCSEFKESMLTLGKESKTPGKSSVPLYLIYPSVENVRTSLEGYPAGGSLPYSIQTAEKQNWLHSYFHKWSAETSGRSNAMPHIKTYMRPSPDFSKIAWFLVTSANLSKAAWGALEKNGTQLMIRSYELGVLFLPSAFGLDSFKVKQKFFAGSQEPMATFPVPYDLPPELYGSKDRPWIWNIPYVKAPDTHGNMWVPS
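AlphaScreen read-out: signal falls as enzyme removes the 3' tyrosine-FITC from a 5'-biotinylated DNA oligo (15 nM, 5 min, RT). Enzyme was E. coli-made recombinant Tdp1 at 1 nM, exposed to compound for 15 min beforehand; beads 10 ug/ml, 10 min.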
CtBP-E1A blk = blocks the CtBP interaction with E1A; AlphaScreen GST-E1A/His-CtBP binding, 1536-well; stronger effect = lower value; activity change, % (no concentration beside the values); 340,000 compounds, 0.49% hits; in the data active means activity change below about -65%; inconclusive means mostly about -30% to -63%
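GST-E1A and His-tagged CtBP (125 nM each as 5X stock) were preincubated with pin-transferred compound for 2 h at 37 °C in the dark, then glutathione donor and nickel acceptor beads were added for 1 h before AlphaScreen reading.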
TDP1 cell noCPT = qHTS for Inhibitors of human tyrosyl-DNA phosphodiesterase 1 (TDP1): qHTS in cells in absence of CPT. AID 686978, 2013. 420,000 compounds, 15% hits. Potency, µM (highest dose often 46.2 µM), for the others: at the top dose activity change, negative = growth inhibition, actives largely listed as inhibitors. DT40 Tdp1-/- hTDP1 cells, no CPT, ATP luminescence, 48 h; further: potency means the concentration at half of the fitted maximal effect; nearly all actives have a fitted effect of over 55% in size
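Camptothecin absent (DMSO only). Human TDP1-complemented DT40 knockout cells, 400 cells/well, 37 °C for minimum 48 hr; ATP measured via CellTiter-Glo, 30 min dark incubation, luminescence.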
* marks the source's active call; other numbers are inactive results; [ ] = dose if it differs, or a comment. Only some compounds are listed: those with a hit (about 18% of all), similar ones and a draw of the others. Unless noted, the call rests on the fitted dose curve; in most records, active means well fitted curve in the direction sought with a large enough effect; inconclusive means small, poorly fitted or top-dose-only effect, or another doubt; inactive means no such curve, though single readings can be large; an effect the other way counts as inactive or inconclusive. On the % scale 0 is the no-effect control and ±100 the full control effect.

`O=C(CN1CCCC1)OCCCC1CCCCC1` gave TDP1 cell CPT -9%, IL-1B inflam inh 23, Six1-Eya2 blk 2, TDP1 block 4%, CtBP-E1A blk -3 and TDP1 cell noCPT -7%.
`CC(=O)/C(=C/Nc1ccc(Oc2ccccc2)cc1)c1ccccc1` gave TDP1 cell CPT inconclusive, IL-1B inflam inh inconclusive, Six1-Eya2 blk 4, TDP1 block 0%, CtBP-E1A blk 36 and TDP1 cell noCPT 18µM*.
Screening COc1ccc(NC(=O)CCc2c(C)nn(-c3ccc(N4CCCCC4)nn3)c2C)cc1Cl returned TDP1 cell CPT inconclusive, TDP1 block 8% and TDP1 cell noCPT inconclusive.
For O=C(Cn1c(=O)ccn(Cc2ccccc2)c1=O)Nc1cccc(S(=O)(=O)N2CCOCC2)c1 the results were TDP1 cell CPT 7%, IL-1B inflam inh 14, Six1-Eya2 blk -5, TDP1 block 1%, CtBP-E1A blk 0 and TDP1 cell noCPT 1%.
For CCO[C@@H]1OC(C(N)=O)=C[C@H](C(C)(C)C)[C@H]1CCCO the results were TDP1 cell CPT 3%, IL-1B inflam inh 16, Six1-Eya2 blk 5, CtBP-E1A blk 0 and TDP1 cell noCPT 6%.
Cc1ccc2c(c1)c1c(n2CCc2ccc(C)nc2)CCN(C)C1 was read as TDP1 block 1%.
O=P(O)(O)O[C@@H]1[C@H](O)[C@H](O)[C@@H](OP(=O)(O)O)[C@H](OP(=O)(O)O)[C@H]1O was read as TDP1 block 4%.
For CCNc1oc(-c2cccc3ccccc23)nc1C#N the results were TDP1 cell CPT -8%, IL-1B inflam inh -15, Six1-Eya2 blk 10, TDP1 block -3%, CtBP-E1A blk 7 and TDP1 cell noCPT 0%.
`COc1ccc(C(OC(=O)c2ccco2)C(=O)NC2CCCCC2)cc1OC` (configuration not stated) gave TDP1 cell CPT -19%, IL-1B inflam inh -22, Six1-Eya2 blk 5, TDP1 block -2%, CtBP-E1A blk -7 and TDP1 cell noCPT -17%.
Cc1cc(=O)[nH]c(SCC(=O)Nc2nc(-c3ccccc3)cs2)n1 was read as TDP1 cell CPT -14%, IL-1B inflam inh 41, Six1-Eya2 blk -5, TDP1 block 2%, CtBP-E1A blk -2 and TDP1 cell noCPT -7%.
COc1ccc(S(=O)(=O)NCc2ccncc2)cc1NC(=O)c1ccc(Cl)cc1 was read as TDP1 cell CPT 16µM*, IL-1B inflam inh -67*, Six1-Eya2 blk 4, TDP1 block 0%, CtBP-E1A blk -13 and TDP1 cell noCPT 15µM*.
`COc1ccc(Cl)cc1-c1cc(C(=O)NCc2ccccc2)[nH]n1` gave TDP1 cell CPT 16µM*, IL-1B inflam inh -11, Six1-Eya2 blk -19, CtBP-E1A blk -14 and TDP1 cell noCPT 21µM*.
Screening COc1ccc(Cc2nnc(C(=O)NCCCN3CCN(c4ccccc4F)CC3)o2)cc1OC returned TDP1 cell CPT inconclusive, TDP1 block 3% and TDP1 cell noCPT inconclusive.
Screening CC(N)c1csc(Nc2nncc3ccccc23)n1 (configuration not stated) returned TDP1 cell CPT inconclusive, IL-1B inflam inh -70*, Six1-Eya2 blk -18, CtBP-E1A blk -21 and TDP1 cell noCPT inconclusive.
For COc1ccc(NC(=O)c2cc(C)nc3ccccc23)cc1S(=O)(=O)N1CCOCC1 the results were TDP1 cell CPT 0%, IL-1B inflam inh -17, Six1-Eya2 blk 0, TDP1 block 0%, CtBP-E1A blk -10 and TDP1 cell noCPT 3%.
For NCCCC[C@@H]1NC(=O)c2cc([N+](=O)[O-])cc(F)c2NCCCC[C@@H](C(N)=O)NC(=O)[C@H](CCC(N)=O)NC1=O the results were TDP1 cell CPT -12%, IL-1B inflam inh 9, Six1-Eya2 blk 4, TDP1 block -1%, CtBP-E1A blk -23 and TDP1 cell noCPT -2%.
`O=C(Nc1ccc(N2CCN(C(=O)c3ccco3)CC2)cc1)c1ccco1` gave TDP1 cell CPT 0%, IL-1B inflam inh -3, Six1-Eya2 blk 4, TDP1 block 6%, CtBP-E1A blk 3 and TDP1 cell noCPT 5%.
COc1ccc2[nH]c3c(=O)n(CCCC(=O)NC4CCC(C)CC4)c(=S)[nH]c3c2c1 (configuration not stated) was read as TDP1 cell CPT 12%, IL-1B inflam inh 1, Six1-Eya2 blk -2, TDP1 block -1% and TDP1 cell noCPT 1%.
`COc1ccc(Cc2noc(CN(C)Cc3ccc(-n4cccn4)cc3)n2)cc1OC` gave TDP1 cell CPT inconclusive, IL-1B inflam inh -15, Six1-Eya2 blk 5, TDP1 block 0% and TDP1 cell noCPT 21µM*.
Screening O=C(CSCc1nc2ccccc2[nH]1)Nc1ccc2ccccc2c1 returned TDP1 cell CPT -5%, IL-1B inflam inh 0, Six1-Eya2 blk -2, TDP1 block 3%, CtBP-E1A blk 1 and TDP1 cell noCPT -18%.
`O=C(CCN1CCCCC1)c1ccc2c(c1)OCO2` gave TDP1 cell CPT 7.3µM*, IL-1B inflam inh -19, Six1-Eya2 blk 1, TDP1 block 3%, CtBP-E1A blk 5 and TDP1 cell noCPT 10µM*.
Screening CN1/C(=C\C(=S)Nc2ccccc2)C(C)(C)c2ccccc21 returned TDP1 cell CPT 10µM*, IL-1B inflam inh inconclusive, Six1-Eya2 blk -28, TDP1 block 9%, CtBP-E1A blk -22 and TDP1 cell noCPT 2.1µM*.
For O=C(/C=C/c1ccccc1)NC(NC(=S)Nc1ccc(Cl)cc1Cl)C(Cl)(Cl)Cl (configuration not stated) the results were TDP1 cell CPT 21µM*, IL-1B inflam inh -10, Six1-Eya2 blk -2, TDP1 block 5%, CtBP-E1A blk -5 and TDP1 cell noCPT 18µM*.
O=C(NC(Cc1ccccc1)C(=O)Oc1ccc2c(C(F)(F)F)cc(=O)oc2c1)OCc1ccccc1 (configuration not stated) was read as TDP1 cell CPT -30%, IL-1B inflam inh 28, Six1-Eya2 blk 4, TDP1 block 0%, CtBP-E1A blk 4 and TDP1 cell noCPT -23%.
